About 1,600 (39%) of roughly 4,100 compounds were called active. Not shown: some 25% with an inconclusive outcome. Calls follow the shape of the dose curve; as a rule, active = well fitted inhibition curve with a large enough effect; inconclusive = small, poorly fitted or top-dose-only effect; inactive = no such curve, though single readings can be large or run the other way. The list shows a part of the results. Entries that show only a call come without a potency.
experiment: qHTS Validation assay for Inhibitors of Plasmodium falciparum Dd2 growth in vitro; also: nearly all actives have a fitted effect of over 70% in size; details: P. falciparum Dd2 in RBCs, SYBR Green growth, 72 h; series mostly up to 28.7 µM
Source text: Malaria, a parasitic disease spread to humans through the bite of a Plasmodium infected Anopheles mosquito, continues to be a global health burden affecting millions of people, with an estimated 228 million cases and 405,000 deaths in 2018. Concerns about safety and limitations of current antimalarial treatments strongly emphasize the need to develop new therapeutic options. The scarce number of chemotypes and validated drug targets with efficacy against the liver stage, have hindered development of new antimalarials. To address this, a chemoprophylactic drug discovery effort was conducted through a combined phenotypic high-throughput asexual blood stage and liver stage screen, providing a robust foundation to identify liver-stage active lead chemotypes. Compounds were initially screened against Plasmodium falciparum Dd2 strain parasites using a in vitro SYBRGreen-1 based 72 hr proliferation assay to identify novel chemotypes to advance to liver stage assays. NIH/NCATS Early Translation Branch Assay Submitter (PI): Anton Simeonov Ph.D.
[…] Assay Protocol: PROTOCOL TABLE (as described by Inglese et al., 2007) SEQUENCE No. (e.g., 1, 2, 3, etc.); PARAMETER (e.g., Cells, Incubation, Reagent, etc.); VALUE; DESCRIPTION SEQUENCE, Parameter, Description 1; Reagent; 3 uL complete malaria growth medium, 1536 TC treated Black clear bottom plate 2; Controls; 23 nL positive control artesunate (300 nM final) to column 1; Neutral control DMSO to columns 2-4 3; Compound; 23 nL of compounds in dose response concentration (29 uM to 0.5 nM final) 4; Reagent; 5 uL malaria infected red blood cells (2.5% hematocrit final, 0.3% parasitemia 5; Time; 72 hours at 37C (5% O2, 5% CO2, 90% N2; 95% Rh) 6; Reagent; 2 uL lysis buffer/SYBRGreen-1, 25 sec shake immediately following dispense 7; Time; ~16 hours at 37C (5% O2, 5% CO2, 90% N2; 95% Rh) 8; Detector; EnVision (PerkinElmer) bottom read at 485/14nm excitation and 535/25 nm emission NOTES (numbers refer to sequence above): 1; Complete Malaria Growth Media: 1X RPMI-1640 w/L-glutamine, 5.5g/L Albumax II, 367 uM Hypoxanthine, 25 mM HEPES, 0.25% Sodium Bicarbonate, 35 uM Gentamicin sulfate 2; Controls were added using the Kalypsis Pintool (Wako USA) equipped with 1536 pinhead 3; Compounds were added in a 7-point, titration with a high final concentration of 29 uM by Pintool from seven inter-plate titrations of library plates and two DMSO control plates at the beginning and end (see Yasgar et al., 2008). 4; Red blood cells infected with Plasmodium falciparum Dd2 parasites were used. 6; Lysis buffer: 20 mM Tris-HCl, 10 mM EDTA, 0.16% Saponin, 1.6% Triton-X, 10X SYBR Green. REFERENCE: Inglese J, Shamu CE, Guy RK. 2007. Reporting data from high-throughput screening of small-molecule libraries. Nat Chem Biol. doi:10.1038/nchembio0807-438 Yasgar A, Shinn P, Jadhav A, Auld D, Michael S, Zheng W, Austin CP, Inglese J, Simeonov A. 2008. Compound Management for Quantitative High-Throughput Screening. J Lab Autom 13:79-89. doi:10.1016/j.jala.2007.12.004
Potency is read from the fitted curve at half-maximal effect.

SMILES | Potency
COc1ccc(-c2cc3c(=O)n(CCNC(=O)c4ccc(OC)cc4OC)ccn3n2)cc1 | inactive
CCOCc1cnc(C)nc1NCC(=O)c1c(C)[nH]c2cc(C)ccc12 | 4.22 µM (active)
COc1ccc(C(=O)N[C@@H]2CCC[C@@H]2C(=O)N2CCN(C(=O)c3ccco3)CC2)cn1 | inactive
O=C(c1ccccc1F)N1CCC2(CC1)COc1ccccc1CN2 | 4.33 µM (active)
O=C(Cn1ccn2nc3c(c2c1=O)CCCCC3)NCc1ccccc1Cl | inactive
CCCCCn1c(=O)[nH]c2cc(C(=O)NCc3ccc(OC)cc3)ccc2c1=O | inactive
CC(C)CNC(=O)C(C)(C)Oc1nn(CC2CC2)c2ccc(CN3CCCC3)cc12 | 19.3 µM (active)
CC(=O)c1cccc(N(C(=O)Cn2nnc3ccccc32)C(C(=O)NCc2ccccc2)c2ccc(F)cc2)c1 (configuration not stated) | inactive
CCCn1c2c(c(=N)c3c1CCC3)CCCC2 | 10.6 µM (active)
CCc1ccc(CNC(=O)c2cc3cc4ccc(OC)cc4nc3o2)cc1 | inactive
COc1ccc(C2c3ccc4ccccc4c3Oc3ncn(CCCN(C)C)c(=N)c32)cc1 (configuration not stated) | 2.99 µM (active)
COc1ccc(CN2CC[C@H](c3nnc(-c4ccccc4F)o3)C2)cc1 | inactive
CCC(C)(C)n1nnnc1C(c1ccccc1OC)N1CCN(C(=O)c2ccco2)CC1 (configuration not stated) | 15 µM (active)
Cc1ccc2c(C)c(C(=O)N3CCCC3c3nc(C(C)C)no3)oc2c1C (configuration not stated) | 6.68 µM (active)
Cc1ccc2nc(-c3ccc(Cl)c(NC(=O)c4cccnc4)c3)oc2c1 | inactive
CCCCCNc1nc2sc3c(c2c(=O)n1-c1cccc(Cl)c1)CCN(C)C3 | 7.5 µM (active)
CCC(=O)N1CCCCCCN(C)C(=O)[C@@H]2CCC[C@@H]21 | inactive
CCn1cnnc1CC1CCN(C(=O)C2CC2)CC1 | inactive
COc1ccc(-n2nc(C)c([C@@H]3C=C[C@@H](NCc4cccc(Cl)c4)C3)c2C)cc1 | 1.37 µM (active)
CCN(c1ccccc1)S(=O)(=O)c1ccc(NC(=O)c2cc(=O)c3cc(C)ccc3o2)cc1 | inactive
CCOc1ccccc1NC(=O)c1c(NC(=O)COc2ccccc2)sc2c1CCCCC2 | inactive
CCOc1ccc(NC(=O)c2nnn3cc(C)[nH]c(=O)c23)cc1 | 10.6 µM (active)
O=C(Nc1ccc2oc(-c3cccc(F)c3)nc2c1)c1ccc2ccccc2c1 | inactive
Cc1nn(C(=O)CCCC(=O)N2CCCC2c2nc(C3CCOCC3)no2)c2ccccc12 (configuration not stated) | inactive
Nc1nonc1-n1nnc(C(=O)N/N=C/c2ccc(Cl)cc2)c1-c1ccc2c(c1)OCO2 | 0.376 µM (active)

SMILES | Potency
CCCCN(CCCC)CC(O)Cn1cc(/C=C/C(=O)c2ccccc2)c2ccccc21 (configuration not stated) | 1.68 µM (active)
C/C(=N\OCc1cccc(C(=O)O)c1)c1ccc(Cl)cc1 | inactive
COC(=O)c1c(NC(=O)/C(C#N)=C/c2ccccc2)sc2c1C(C(=O)OC)CC2 (configuration not stated) | inactive
Cc1cnc(C2CCC2)n1C1CCCN(C(=O)CCCc2ccccc2)C1 (configuration not stated) | 15 µM (active)
CCCN1C(CC(C)C)=NS(=O)(=O)c2cc(NC(=O)c3cccs3)ccc21 | 0.335 µM (active)
Cc1nn2c(c1-c1ccccc1[S+](C)(=O)[O-])N(CCC(C)C)CCC2 | 9.68 µM (active)
O=C(c1ccc(F)cc1)N1CCn2c(nnc2-c2ccccc2)C1 | inactive
CCN(CC)c1cc(C)c2cc(NC(=O)c3ccc(Br)o3)ccc2n1 | 6.68 µM (active)
CCCCn1cc(S(=O)(=O)c2ccc(Cl)cc2)c(=O)c2cc(F)c(N3CCCCC3)cc21 | 15 µM (active)
Cc1ccc(C(=O)Nc2sc3c(c2C(=O)O)CCCCC3)o1 | inactive
O=C1COc2ccc(-c3ccc(Cl)cc3)nc2CN1Cc1ccccc1 | inactive
CCc1nc2ccc(C(=O)NCc3ccccc3C)cc2nc1CC | inactive
COc1cnc(-c2ccccn2)nc1Sc1ccc(Cl)cc1 | 5.96 µM (active)
COc1ccc(OC)c(CNC(=O)C2CCN(c3ncnc4c3nc3n4CCCCC3)CC2)c1 | inactive
Cc1nn2c(c1-c1ccccc1Oc1ccccc1)N(C(=O)Cc1cccc(F)c1)CCC2 | inactive
COc1ccc2ncc3c(-c4ccc(C)c(C)c4)nn(CC(=O)NC4CCCCC4)c3c2c1 | inactive
Cc1ccc(-c2cn3cccnc3n2)cc1NC(=O)Cc1ccccc1 | inactive
CC(C)(C)c1ccc(C(=O)N2CCC3(C2)NC(=O)N(Cc2ccc(Cl)cc2)C3=O)cc1 (configuration not stated) | inactive
COc1ccc(CN2CCCn3nc(C)c(-c4ccccc4Oc4ccccc4)c32)cc1O | 9.44 µM (active)
COc1cccc(/C=C/C(=O)Nc2ccc3nc(N4CCN(C)CC4)cc(C)c3c2)c1OC | 5.96 µM (active)
COc1ccc(-c2nc3ccccc3o2)cc1NC(=O)COc1c(C)cc(Cl)cc1Cl | inactive
Cc1cn2nc(C(=O)Nc3ccc4c(c3)OCCO4)cc2c(N2CCCC2)n1 | inactive
CN(C)c1ccnc(Nc2ccc(O)cc2)c1C#N | inactive
c1ccc2c(NCCc3c[nH]c4ccccc34)c3ccccc3nc2c1 | 1.88 µM (active)
C=CCc1c(C)[nH]c2ccc(C)cc2c1=O | inactive

SMILES | Potency
COc1ccc(OC)c(CCNC(=O)c2nc(-c3ccc(Cl)cc3)n3c2CCCCC3)c1 | inactive
COc1ccc(-c2[nH]nc3ncc(-c4cccnc4)nc23)cc1F | 3.85 µM (active)
COc1cc2c(cc1O)CC[n+]1cc3c(OC)c(OC)ccc3cc1-2 | 7.5 µM (active)
O=C(Nc1nc2c(F)cccc2s1)c1ccc(S(=O)(=O)N2CCCc3ccccc32)cc1 | inactive
Cn1cnnc1-c1nn(C)c2c1CN(C(=O)c1cc3ccccc3[nH]1)CC2 | inactive
CCCNC(=O)N1CC(Oc2cccc(-c3nc(-c4ccccc4)no3)c2)C1 | 13.3 µM (active)
CCOc1ccccc1CN1CCCN(Cc2ccncc2)C(c2ccccc2)CC(=O)NCC1 (configuration not stated) | 6.68 µM (active)
Cc1nn(-c2ccc(C(C)(C)C)cc2)c(C)c1[C@@H]1C=C[C@@H](NC(=O)c2ccco2)C1 | 12.2 µM (active)
O=C(NCC12CCC=C1N(CC1CC1)C(=O)CC2)Nc1cccc(F)c1 (configuration not stated) | inactive
COc1ccccc1N1CCN([C@H]2[C@@H]3OC[C@@H](O3)[C@@H](NCc3ccc(-c4ccccc4)cc3)[C@@H]2O)CC1 | 15 µM (active)
COc1ccc2nc(C[C@@H]3C[C@@H](C(C)C)[C@H](CNCc4ccccc4OC)C=C3C)[nH]c2c1 | 9.44 µM (active)
COCC(=O)Nc1ccc2c(c1)OCC(=O)N2Cc1ccc(C)cc1 | inactive
COCCn1c(=O)n([C@H]2CCCN(C(=O)CC3CCCCC3)C2)c2ncccc21 | inactive
CCc1noc(-c2cccn3c(CNC(=O)c4ccc(Cl)cc4)nnc23)n1 | inactive
CCOC(=O)c1cccc(NC(=O)CCn2c(-c3ccc(F)cc3)cc(C(=O)OCC)c2C)c1 | 0.075 µM (active)
Cc1cccc(OCC2(CNCc3cccnc3)C[C@@H](O)[C@@H](O)C2)n1 (some centres not stated) | inactive
COc1ccc(-c2cc3c(=O)n(CCNC(=O)c4c(F)cccc4Cl)ccn3n2)cc1 | inactive
Cc1nn2c(c1-c1ccccc1[S+](C)(=O)[O-])N(Cc1ccc(C(=O)O)s1)CCC2 | 7.69 µM (active)
CCC(C)(C)n1nnnc1C(c1cccnc1)N1CCN(c2cccc(C(F)(F)F)c2)CC1 (configuration not stated) | 6.68 µM (active)
CC(=O)N1CCc2cc(Br)cc(S(=O)(=O)N3CCCCC3)c21 | 5.96 µM (active)
COc1cccc(NC(=O)CSc2nc(=O)[nH]c3c2CCCC3)c1 | inactive
CCCCn1c2ccccc2c2nnc(SCC(=O)Nc3ccc(NC(C)=O)cc3)nc21 | inactive
NS(=O)(=O)c1ccc(N/N=C/c2cn(-c3ccccc3)nc2-c2cccs2)cc1 | 0.335 µM (active)
CCN(CC)C(=O)[C@@H](C)C1CC[C@@]2(C)CC[C@H](NC(=O)COc3ccccc3)[C@@H](C)[C@@H]2[C@H]1O (some centres not stated) | inactive
CNCC(=O)N1CCC2(CC1)CN(CCOc1ccccc1)C(=O)O2 | inactive

SMILES | Potency
CCOc1ccccc1CN1CCC2(CCN(C(=O)OC)CC2)Oc2ccccc21 | inactive
Nc1cc[n+](CC(=O)c2ccc3c(c2)OCCO3)cc1 | 13.3 µM (active)
CC(C)CNC(=O)c1ccc2c(c1)NC(C)(CNc1ccccc1)CO2 (configuration not stated) | inactive
COc1ccc(C(=O)N2CCN(c3nnc4cccc(C)n34)CC2)cc1F | inactive
CC(=O)N1CCCN(C(=O)c2c[nH]c3ncccc23)CC1 | inactive
COC(=O)c1ccccc1NC(=O)Cn1c(=O)n(CCCC(=O)NCc2ccccc2Cl)c(=O)c2ccccc21 | inactive
COc1ccc(C(=O)N2CCN3C(=O)N(C4CCOCC4)C[C@H]3C2)cc1 | inactive
Cc1ccc(C(=O)N2CCCC(n3cc(-c4nc(-c5ccccc5)no4)nn3)C2)cc1 (configuration not stated) | inactive
CCn1ccc2sc(C)c(C(=O)N3CCC(Cc4ccccc4)CC3)c2c1=O | inactive
COc1cccc(NC(=O)CN(C)C(=O)c2ccc(-c3ccc(Cl)cc3)o2)c1 | 4.22 µM (active)
Cc1cccc(Oc2nc(-c3ccccn3)nc3ccccc23)c1 | 7.5 µM (active)
CCCCc1cc(=O)oc2cc(C)cc(OCC(=O)Nc3cccnc3)c12 | 0.596 µM (active)
O=C(NCCc1c[nH]c2ccccc12)c1cncc(Br)c1 | inactive
Cc1ccc(-c2onc3ccc(C(=O)O)cc23)cc1 | inactive
COc1ccc(C(=O)Nc2ccc(-c3nc4ncccc4o3)cc2)cc1 | inactive
CN1CCOc2c(C(=O)NCc3cccnc3)cc(-c3cccc4[nH]ccc34)cc21 | 8.63 µM (active)
Cc1ccc(-c2nc(C)c(C(=O)O)s2)cc1 | inactive
COc1ccc([C@@]2(C(C)C)ON(c3ccccc3C(F)(F)F)C2=O)cc1 | 4.22 µM (active)
CC(C)OCc1cc(CN2CCN(c3cccc(C(F)(F)F)c3)CC2)c(O)c2ncccc12 | 6.68 µM (active)
COCC(=O)N1CCC2(CC1)CCN(Cc1cccs1)c1ccccc1O2 | inactive
COCc1noc(CC2CCOC3(CCN(C(=O)c4c[nH]c5ccccc45)CC3)C2)n1 (configuration not stated) | inactive
COc1cc(C(=O)NC2CCN(c3cc(-c4ccccc4)[nH]n3)CC2)cc(OC)c1OC | 5.96 µM (active)

Reference: PubChem BioAssay AID1347416 (National Center for Advancing Translational Sciences (NCATS), 2020)
